Test [1] can be described thus: NCI Yeast Anticancer Drug Screen. Data for the rad50 strain (AID 155).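 Also: 0% = growth of vehicle-only cultures of the same strain.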 The following applies: S. cerevisiae rad50 strain growth inhibition, stronger effect = higher value; at 50.0 µM unless noted. The gist of the method:
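Vehicle-treated cultures provide the reference for the growth inhibition reported for compound-exposed, repair-deficient yeast.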

Test [2] can be described thus: NCI Yeast Anticancer Drug Screen. Data for the mec2-1 strain (AID 157). The following applies: S. cerevisiae mec2-1 strain, stronger effect = higher value; at 50.0 µM unless noted. The gist of the method: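 Test agents were screened against the mec2-1 yeast strain, with defined DNA repair or cell cycle alteration. Growth was scored as inhibition against vehicle-only controls.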

Test [3] is described as follows: NCI Yeast Anticancer Drug Screen. Data for the sgs1 mgt1 strain (AID 161).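 Also: 0% = growth of cultures given vehicle only.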 The following applies: S. cerevisiae sgs1 mgt1 strain, stronger effect = higher value; at 50.0 µM unless noted. In outline: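 Mutant yeast exposed to compound; growth scored against vehicle-only wells.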
Test [4] can be described thus: NCI Yeast Anticancer Drug Screen. Data for the cln2 rad14 strain (AID 165).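 Also: 0% = growth equal to vehicle treated cultures.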 To be noted: S. cerevisiae cln2 rad14 strain, stronger effect = higher value; at 50.0 µM unless noted. The gist of the method:
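Growth of compound-exposed yeast (cln2 rad14 genotype) measured and expressed as inhibition relative to vehicle.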

The nature of test [5]: NCI Yeast Anticancer Drug Screen. Data for the bub3 strain (AID 167). The following applies: S. cerevisiae bub3 mutant strain, stronger effect = higher value; at 50.0 µM unless noted. In outline: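 Mutant yeast screening strain plus compound; vehicle-treated cultures serve as the 0% inhibition reference.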
Test [6] is described as follows: NCI Yeast Anticancer Drug Screen. Data for the mlh1 rad18 strain (AID 175). The following applies: S. cerevisiae mlh1 rad18 strain growth inhibition, stronger effect = higher value; at 50.0 µM unless noted. In outline:
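In this whole-cell yeast screen, a strain with altered DNA damage repair is challenged with compound, and its growth is measured against matched vehicle-treated controls.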

Several values for one entry are separate records, joined by “and”; a condition that tells them apart may be missing. Equal values may be shown once. About 79,000 compounds went through this panel and 15% of them were active in at least one assay; those are over-represented in the sample as a whole. Values without a mark were called inactive. Activity calls are given as the source filed them. Rule as the data show it: active = growth inhibition above about 70%; inactive = the rest.

As for `O=C1c2ccccc2C(=O)c2cc3nc4c5ccccc5c5ccccc5c4nc3cc21`, the growth inhibition in test [1] was -35%; in test [2] it was -21.2%; in test [3] it was -27.2%; in test [4], -37.6%; in test [5], 3.35%; in test [6] it was -13.6%.

As for `COc1ccc(-n2c(N)c(C#N)[nH]c2=O)cc1`, the growth inhibition in test [1] is -8.7%; in test [2], -36.1%; in test [3], -14%; in test [4], -11.8%; in test [5], 6.05%; in test [6], -21.3%.

Take `O=P(O)(O)OC1OC(CO)C(O)C(O)C1O` (stereo not given): the growth inhibition was -16.5% in test [1]; -26.2% in test [2]; -3.9% in test [3]; -25.6% in test [4]; -24.8% in test [5]; -4.75% in test [6].

For `Cc1cc2c(c(C(=O)O)c1C)-c1cccc(Cl)c1C2=O`, the growth inhibition in test [1] is -15.7%; in test [2], -2.3%; in test [3], -23.2%; in test [4] it was -20.2%; in test [5], -13.3%; in test [6], -27.4%.

Consider `CCCCCCCCC1OC1CCCCCCCCOCC(O)CO` (stereo not given), for which the growth inhibition in test [1] was 18.9%; in test [2], -9.95%; in test [3], -1.9%; in test [4] it was -1.2%; in test [5] it was -0.6%; in test [6], -1.6%.

Consider `Cc1ccc(NP(=O)(Nc2ccc(C)cc2)c2ccc([N+](=O)[O-])cc2)cc1`, for which the growth inhibition in test [1] was 93.2% (active); in test [2] it was 94.2% (active); in test [3], 92.7% (active); in test [4], 92.1% (active); in test [5], 85.3% (active); in test [6], 95.6% (active).

As for `O=[N+]([O-])c1cnccc1/C=C\c1ccccc1`, the growth inhibition is 4.5% in test [1]; 3.15% in test [2]; -2.1% in test [3]; -35.9% in test [4]; -5.7% in test [5]; 12% in test [6].

On to `CCCCOC(=O)C(O)Cc1ccoc1` (stereo not given), for which the growth inhibition in test [1] is 5.25%; in test [2], -33.9%; in test [3] it was -17.9%; in test [4], 12.9%; in test [5], -14.4%; in test [6], -14.4%.

`COc1cc(OC)c(NC(=O)C2=C(C)NC(C)=C(C(=O)Nc3cc(Cl)c(OC)cc3OC)C2c2cccc([N+](=O)[O-])c2)cc1Cl`: the growth inhibition in test [1] was 9.25%; in test [2], 23.9%; in test [3] it was 22.9%; in test [4], 36.1%; in test [5], 14.4%; in test [6] it was 3.7%.

As to `CCOC(=O)C1=CN=C2C(=O)N(c3ccccc3)N(C)C2(C)C1=N` (stereo not given), the growth inhibition is -4.8% in test [1]; 0.95% in test [2]; -19.4% in test [3]; 10.8% in test [4]; -11.2% in test [5]; 12.9% in test [6].

With `O=C1c2c(Br)sc(Br)c2C(NC(=O)C(F)(F)F)C1O` (stereo not given), the growth inhibition in test [1] was 10.3%; in test [2], 18.3%; in test [3], -12.3%; in test [4], -11%; in test [5] it was 3.95%; in test [6], -27.4%.

For `NC(=S)/N=C/C=C\c1ccccc1`, the growth inhibition in test [1] was -10.6%; in test [2] it was 2.3%; in test [3] it was 5.25%; in test [4] it was 0.35%; in test [5], -13.8%; in test [6], -7.7%.

For `Cc1ccc(-c2cc(-c3ccccc3)c(C#N)c(=O)n2C2OC(CO)C(O)C(O)C2O)cc1` (stereo not given), the growth inhibition in test [1] was -6.55%; in test [2], -0.3%; in test [3], 2.25%; in test [4], 28.1%; in test [5] it was 8.65%; in test [6], 2.95%.

Take `OC(c1ccccc1)(c1ccccc1)C1/C(=C/c2ccccc2)C1Cc1ccccc1` (stereo not given): the growth inhibition in test [1] was 4.85%; in test [2] it was 2.4%; in test [3], -7.9%; in test [4], -8.1%; in test [5], -3.75%; in test [6] it was 3%.

`COC(C(=O)NN)c1ccccc1` (stereo not given): the growth inhibition in test [1] was -25.1%; in test [2] it was -60.5%; in test [3] it was -59.8%; in test [4], -43.5%; in test [5], -35.5%; in test [6], -35.8%.

Take `O=C(NC1(Sc2ccccc2)CC1)c1ccc(Cl)cc1`: the growth inhibition in test [1] is 17.8%; in test [2], 6.8%; in test [3], 8.9%; in test [4], 20.6%; in test [5], 13.8%; in test [6], 18.9%.

Turning to `CCN(CC)CCN(CC)C(=S)Nc1ccccc1`, the growth inhibition was 1.75% in test [1]; 21.2% in test [2]; 23.2% in test [3]; -4.65% in test [4]; 2% in test [5]; 12.2% in test [6].

As for `CC(C)N(C(C)C)S(=O)(=O)c1ccccc1C(O)(c1ccccc1)c1ccccc1`, the growth inhibition in test [1] is 47.5%; in test [2], -1.15%; in test [3], 39.4%; in test [4], -7.35%; in test [5], -0.95%; in test [6] it was 5.9%.

As for `O=C(CCl)Oc1ccc2ccccc2c1`, the growth inhibition in test [1] is 27.1%; in test [2], -2.05%; in test [3] it was -8.05%; in test [4], 8.25%; in test [5], 13.1%; in test [6] it was 31.4%.

With `COc1ccc(Nc2nc3ccccc3nc2-c2cccs2)cc1OC`, the growth inhibition was -5.8% in test [1]; -2% in test [2]; 13.9% in test [3]; 9.3% in test [4]; -0.7% in test [5]; -23.4% in test [6].

Take `O=C(O)CC(O)(CC(=O)O)C(=O)O`: the growth inhibition in test [1] was 25%; in test [2], 17.9%; in test [3], -19.6%; in test [4], 3.65%; in test [5], -0.25%; in test [6], 9.25%.

For `CC(=O)Nc1ccc(CCCc2ccc([N+](=O)[O-])cc2)cc1`, the growth inhibition in test [1] was 3.15%; in test [2], 3.35%; in test [3], -10.9%; in test [4], -70.2%; in test [5], 1.6%; in test [6], 0%.

Turning to `CCN(CC)CCNc1ccc2ncn3c4cc(=O)ccc4c(O)c1c23`, the growth inhibition in test [1] was -2.3%; in test [2], -31.5%; in test [3] it was -46.4%; in test [4] it was 7.9%; in test [5] it was -7.85%; in test [6] it was 4.3%.

For `CCCCCCCCC(=O)Nc1cccc(O)c1`, the growth inhibition in test [1] is -6.7%; in test [2], -12.4%; in test [3], -8.45%; in test [4], -48.6%; in test [5] it was -26.4%; in test [6] it was -13.8%.

Turning to `CC(C)C(=O)OC1(CC2CCCCN2C)CCCCC1` (stereo not given), the growth inhibition was -3.2% in test [1]; 13.7% in test [2]; 3.95% in test [3]; -5.8% in test [4]; 5.3% in test [5]; 6.85% in test [6].

Take `CCC(O)C(C)(C)[N+](=O)[O-]` (stereo not given): the growth inhibition in test [1] was 3.35%; in test [2], -3.25%; in test [3] it was -2.6%; in test [4] it was -2.05%; in test [5], -0.8%; in test [6], 0.35%.

In the case of `Clc1ccc(-c2c(C3=NCCCN3)nnn2-c2ccc(Cl)cc2)cc1`, the growth inhibition was -16.6% in test [1]; -17.9% in test [2]; -10.9% in test [3]; 11.7% in test [4]; -3.6% in test [5]; -25.7% in test [6].

For `CCOC(=O)C(=CN1CCNC1=S)C(=O)OCC`, the growth inhibition in test [1] was -30.6%; in test [2], -33.6%; in test [3] it was -25.6%; in test [4], -1.6%; in test [5], -15.8%; in test [6] it was -3.85%.

For the compound `NC1=CN(CCCO)C2=N/C(=C\c3ccccc3)C(=O)N12`, the growth inhibition in test [1] is 14.2%; in test [2] it was -3.65%; in test [3] it was 26.4%; in test [4], 8.9%; in test [5], -3.3%; in test [6], 12.7%.

For `CSC(C1c2ccccc2N(c2ccc(C)cc2)c2[nH]c(=O)n(C)c(=O)c21)S(=O)(=O)c1ccc(C)cc1` (stereo not given), the growth inhibition in test [1] is 23.1%; in test [2], 0%; in test [3] it was -21.8%; in test [4], -29%; in test [5] it was 0.15%; in test [6], 16.6%.

With `O=C(O)Cc1ccc(O)cc1`, the growth inhibition in test [1] was 6.25%; in test [2] it was -25.6%; in test [3] it was 8.6%; in test [4] it was 8.45%; in test [5], -11.7%; in test [6], 1.75%.

In the case of `OC1COC(c2ccccc2)OC1` (stereo not given), the growth inhibition in test [1] is -7.15%; in test [2] it was -2.1%; in test [3], 4.15%; in test [4], -5.85%; in test [5], -1.75%; in test [6], 24.6%.

In the case of `CC(=O)c1cccc(NC(=O)Nc2ccc(F)c([N+](=O)[O-])c2)c1`, the growth inhibition was 7.3% in test [1]; 22.9% in test [2]; 21.9% in test [3]; 3.25% in test [4]; 36.5% in test [5]; 2.75% in test [6].

For `Cc1ccc(S(=O)(=O)ONNc2nccc3ccccc23)cc1`, the growth inhibition in test [1] was 16.9%; in test [2], 7.05%; in test [3] it was 1.55%; in test [4] it was -16.8%; in test [5], 1.15%; in test [6], 19.4%.

Take `CCCCCSC(=O)C(N)=O`: the growth inhibition is 10.9% in test [1]; 7.45% in test [2]; 6.7% in test [3]; -25.8% in test [4]; -7.45% in test [5]; 4% in test [6].

Take `S=c1[nH]nc(-c2n[nH]c3ccccc23)o1`: the growth inhibition in test [1] is 3.3%; in test [2], 3.6%; in test [3] it was 5.9%; in test [4] it was -51.3%; in test [5] it was -3%; in test [6], 1.25%.

Take `CCOC(=O)CC(c1ccccc1)C(C)(C(=O)OCC)C(=O)OCC` (stereo not given): the growth inhibition was -18.3% in test [1]; -10.8% in test [2]; 14.8% in test [3]; 35.9% in test [4]; 14.2% in test [5]; -9.3% in test [6].

As to `CC(Br)C(=O)NC(CC(N)=O)C(=O)O` (stereo not given), the growth inhibition in test [1] is 1.8% and -8.25%; in test [2], -15.6% and -16.1%; in test [3], -9.15%; in test [4], 4.2%; in test [5], -14.7%; in test [6], 23% and -17.1%.

As for `CCOC(=O)C(C)NC(=O)c1ccccc1` (stereo not given), the growth inhibition in test [1] is 0.25%; in test [2], -8.5%; in test [3] it was -14.6%; in test [4], -52.2%; in test [5], 5.5%; in test [6], 0.75%.

Turning to `CCOC(=O)Cc1nc(/C(C#N)=C/c2ccco2)[nH]c(=O)c1C#N`, the growth inhibition in test [1] was 2.4%; in test [2], 7.8%; in test [3], 30.9%; in test [4], 34.2%; in test [5] it was 8.15%; in test [6], 39.6%.

The record behind these values is PubChem BioAssay (NCI).
